Measurements: PubChem BioAssay AID1159580 (chemical genetic matrix, 2015)
“And” between values parts separate entries of the source, which are not always exact repeats. Identical values can stand only once. About 2,000 (36%) of roughly 5,500 compounds were called active. Another 18% or so got no clear call; they are omitted. Cut-off read from the data, not from the text of the source: active = normalized growth mostly below about 0.91 (no sharp cut-off); inconclusive = no clear call, values can overlap the other calls; inactive = mostly above about 0.92. The list shows a part of the results.

Experiment: chemical genetic growth profiling, strain panel (AID 1159580);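 note: tested at 20 µM; growth read once vehicle control cultures reached saturation at 30 °C; 1 = growth at the plate median or of vehicle wells; lower values mean less growth of the strain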
Details: S. cerevisiae deletion strains, growth OD

Measured: normalized growth

CCCC(=O)O[C@]1(C(=O)CO)CCC2[C@@H]3CCC4=CC(=O)CC[C@]4(C)C3[C@@H](O)C[C@@]21C (stereo not given in full)
inactive: locus YAL013W, strain DEP1, active compounds read low 1.01 | locus YAL021C, strain ccr4, active compounds read low 0.997 | locus YAL026C, strain drs2, active compounds read low 1.02 | locus YAL030W, strain snc1, active compounds read low 1 | locus YBL061C, strain skt5, active compounds read low 1 | locus YBR009C, strain hhf1, active compounds read low 1 | locus YBR021W, strain FUR4, active compounds read low 1.02 | locus YBR023C, strain chs3, active compounds read low 1 | locus YBR171W, strain sec66, active compounds read low 1.01 | locus YBR229C, strain ROT2, active compounds read low 1.02 | locus YBR231C, strain swc5, active compounds read low 1 | locus YBR279W, strain paf1, active compounds read low 0.996 | locus YCL011C, strain gbp2, active compounds read low 1.01 | locus YCL016C, strain dcc1, active compounds read low 1.01 | locus YCL029C, strain bik1, active compounds read low 0.983 | locus YCL061C, strain MRC1, active compounds read low 1 | locus YCL069W, strain vba3, active compounds read low 1 | locus YCR088W, strain abp1, active compounds read low 1.01 | locus YDL005C, strain med2, active compounds read low 1.01 | locus YDL035C, strain GPR1, active compounds read low 0.997 | locus YDL040C, strain nat1, active compounds read low 1.01 | locus YDL074C, strain BRE1, active compounds read low 1.01 | locus YDL101C, strain DUN1, active compounds read low 1.01 | locus YDL134C, strain PPH21, active compounds read low 1.01 | locus YDL185W, strain tfp1, active compounds read low 0.965 | locus YDL192W, strain arf1, active compounds read low 0.98 | locus YDR001C, strain nth1, active compounds read low 1.01 | locus YDR069C, strain doa4, active compounds read low 1.01 | locus YDR101C, strain arx1, active compounds read low 1.01 | locus YDR137W, strain rgp1, active compounds read low 1.01 | locus YDR150W, strain NUM1, active compounds read low 1.01 | locus YDR159W, strain sac3, active compounds read low 0.998 | locus YDR162C, strain NBP2, active compounds read low 0.991 | locus YDR195W, strain ref2 0.99 | locus YDR297W, strain sur2, active compounds read low 1.01 | locus YDR318W, strain mcm21, active compounds read low 1 | locus YDR334W, strain swr1, active compounds read low 1.02 | locus YDR335W, strain msn5, active compounds read low 1 | locus YDR388W, active compounds read low 0.976 | locus YDR392W, strain spt3, active compounds read low 1.01 | locus YDR502C, strain sam2, active compounds read low 0.981 | locus YEL003W, strain gim4, active compounds read low 1.01 | locus YEL037C, strain rad23, active compounds read low 1 | locus YEL061C, strain CIN8 (second series), active compounds read low 1.01 | locus YEL061C, strain CIN8, active compounds read low 1 | locus YER015W, strain faa2, active compounds read low 1.01 | locus YER016W, strain bim1, active compounds read low 1.01 | locus YER110C, active compounds read low 0.946 | locus YER111C, strain swi4, active compounds read low 1.01 | locus YER155C, strain BEM2 (second series), active compounds read low 1.01 | locus YER155C, strain BEM2, active compounds read low 1.02 | locus YER167W, strain BCK2, active compounds read low 1.01 | locus YFR010W, strain ubp6, active compounds read low 1.01 | locus YGL078C, strain dbp3, active compounds read low 0.978 | locus YGL086W, strain mad1, active compounds read low 0.99 | locus YGL167C, strain pmr1, active compounds read low 1.01 | locus YGL173C, strain kem1, active compounds read low 1 | locus YGL227W, strain vid30, active compounds read low 1.02 | locus YGL240W, strain doc1, active compounds read low 1.01 | locus YGL248W, strain PDE1, active compounds read low 1.02 | locus YGL253W, strain hxk2, active compounds read low 1.01 | locus YGR135W, strain pre9, active compounds read low 0.939 | locus YGR229C, strain SMI1, active compounds read low 0.987 | locus YGR252W, strain gcn5, active compounds read low 0.94 | locus YHR013C, strain ard1, active compounds read low 1.01 | locus YHR027C, strain rpn1, active compounds read low 1 | locus YHR030C, strain SLT2, active compounds read low 1.01 and 1.04 | locus YHR079C, strain IRE1 (second series), active compounds read low 0.997 | locus YHR079C, strain IRE1, active compounds read low 1.05 | locus YHR094C, strain hxt1, active compounds read low 0.984 | locus YHR129C, strain ARP1, active compounds read low 1.01 | locus YHR142W, strain chs7, active compounds read low 1.02 | locus YHR200W, strain rpn10, active compounds read low 0.994 | locus YIL066C, strain RNR3, active compounds read low 1.02 | locus YIL073C, strain SPO22, active compounds read low 0.867 | locus YIL125W, strain kgd1, active compounds read low 0.994 | locus YIR030C, strain dcg1, active compounds read low 0.994 | locus YJL092W, strain hpr5, active compounds read low 1.01 | locus YJL095W, strain BCK1 (second series), active compounds read low 1 | locus YJL095W, strain BCK1, active compounds read low 1.01 and 1.05 | locus YJL115W, strain asf1, active compounds read low 1.02 | locus YJL129C, strain trk1, active compounds read low 1.01 | locus YJL134W, strain LCB3, active compounds read low 1.01 | locus YJL154C, strain vps35, active compounds read low 1.01 | locus YJL164C, strain tpk1, active compounds read low 1.01 | locus YJL166W, strain qcr8, active compounds read low 1.01 | locus YJL168C, strain set2, active compounds read low 0.976 | locus YJL187C, strain SWE1 (second series), active compounds read low 1.01 | locus YJL187C, strain SWE1, active compounds read low 1 | locus YJR043C, strain POL32, active compounds read low 0.992
